Assay outcomes (PubChem BioAssay)
Most compounds without a hit are left out; they make up all but 1.5% or so of the library.
RAD52 inh = blocks human RAD52 DNA annealing | P43351 | recombinant RAD52 DNA annealing, FRET fluorescence | inhibition, % at 18.7 µM | 360,000 compounds, 0.46% hits | AID 651710;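 active = every replicate showing at least 50% inhibition; inconclusive = mean inhibition at least 50% but not in every replicate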
miR122 inh = inhibitors of miR-122 in Huh7 cells; activation (reporter increase), % at 12.5 µM; 340,000 compounds, 0.3% hits; AID 602342; Huh7 miR-122 Renilla luciferase sensor, 48 h; neutral wells = 0, positive control = 100;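 active = mean replicate activation score at least 90 and every replicate individually at or above 90; inconclusive = only one of the two criteria met; inactive = neither criterion met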;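 note: higher luciferase means less miR-122 activity so hits act as miR-122 inhibitors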
CASP6 VEID inh = blocks human caspase-6 cleavage activity | AID 686996 | 350,000 compounds, 0.53% hits | purified caspase-6, Z-VEID-R110 cleavage fluorescence | P55212 | inhibition, % at 12.5 µM;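 active = mean inhibition across replicates at least about 35%, with every replicate also reaching that limit, limit read from the data; inconclusive = only one of the two criteria met; inactive = neither criterion met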
Target sequence (P55212 24-179 limits assumed): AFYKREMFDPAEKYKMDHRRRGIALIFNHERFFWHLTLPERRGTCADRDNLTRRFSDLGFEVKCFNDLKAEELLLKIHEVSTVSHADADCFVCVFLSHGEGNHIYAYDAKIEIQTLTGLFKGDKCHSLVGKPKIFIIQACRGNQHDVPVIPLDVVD
Target sequence (P55212 194-293 limits assumed): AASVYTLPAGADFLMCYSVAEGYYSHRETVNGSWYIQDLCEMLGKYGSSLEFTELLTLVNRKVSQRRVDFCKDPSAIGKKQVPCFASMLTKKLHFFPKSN
AF4-AF9 inh = blocks AF4 peptide binding to human AF9. AlphaScreen, biotin-AF4 peptide binding to FLAG-AF9. AID 651704. P42568. 350,000 compounds, 0.47% hits. inhibition, % at 10 µM;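 active = every replicate reaching a set inhibition limit, whatever the replicate mean, cut at about 25% in these data; inconclusive = mean inhibition reaches that limit but some replicates miss it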
NSD2 HMT inh = inhibitors of human histone methyltransferase NSD2; O96028; NSD2 peptide methylation, AlphaScreen, 120 min; inhibition, % at 12.5 µM; 310,000 compounds, 0.54% hits; in the data active = inhibition above about 50%
Alpha interfer = AlphaScreen signal interference counter-screen hit | shares compounds with AF4-AF9 inh | signal luminescence | AC50, µM (doses to about 12 µM) | 530 compounds, 45% hits | AID 720494; cut-off not given, nearly all actives have AC50 up to about 14 µM
DNA binder FP = binds DNA, flagging false RAD52 inhibitor hits; shares compounds with RAD52 inh; Salmon sperm DNA/acridine orange FP displacement, DNA binding; 1,000 compounds, 8% hits; AC50, µM; AID 652128;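 active = fitted half-maximal concentration for signal loss at or below twice the highest dose tested, in every separate run, actives reach about 64 µM in these data; inconclusive = runs disagree, or flat partial signal loss, or poor fit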
A number is an active result; . = inactive; ? = inconclusive; / = no result given.

SMILES	RAD52 inh	miR122 inh	CASP6 VEID inh	AF4-AF9 inh	NSD2 HMT inh	Alpha interfer	DNA binder FP
CCOC(=O)N1CCN(C2=C(NS(=O)(=O)c3ccc(NC(C)=O)cc3)C(=O)c3ccccc3C2=O)CC1	.	.	.	.	.	/	/
CN(C)CC/C=C1/c2ccc(F)cc2Sc2ccc(Cl)cc21	62	.	.	36	.	.	.
COc1ccc2c3c([nH]c2c1)[C@@H](CO)N(C(=O)C1CCCCC1)CC31CCN(C(=O)c2ccncc2)CC1	.	/	.	.	/	/	/
C#CCOCCOCCOCCNc1nc(N2CCN(C(=O)[C@H](CCCCN)n3cc(CN)nn3)CC2)nc(N2CCN(C(=O)[C@H](CCCN=C(N)N)n3cc(C(N)[C@H](C)CC)nn3)CC2)n1 (some centres not stated)	77	.	.	45	/	.	?
O=C(c1ccccc1OC(F)F)N1CCN(S(=O)(=O)/C=C/c2ccccc2)CC1	/	/	/	/	.	/	/
COc1ccc(O)c(/C=N/Nc2nc3ccccc3[nH]2)c1	.	/	.	.	.	/	/
COc1ccc(NC(=O)N2[C@@H]3CNC[C@H]2C3c2ccc(-c3ccc(OC)cc3)cc2)cc1 (some centres not stated)	.	/	.	.	/	/	/
CN(C)CC/C=C1\c2ccc(F)cc2Sc2cc(F)c(Cl)cc21	71	.	.	46	.	.	.
Nc1ccc(O)c2c1C(=O)c1ccccc1C2=O	.	.	.	37.8	/	.	/
Oc1ccccc1C=NCCCCCCN=Cc1ccccc1O	59	.	.	39	.	.	.
COc1cccc(C(=O)Nc2ccc3c(c2)C(=O)N(C)C[C@H](OC)[C@H](C)CN(C)[C@H](C)CO3)c1	.	.	/	.	/	/	/
C[C@@H]1CN([C@@H](C)CO)C(=O)c2cc(-c3cccc(F)c3)cnc2O[C@@H]1CN(C)Cc1cccc(F)c1	/	.	/	/	/	/	/
CN1CCN(c2ccc(S(=O)(=O)N3CCCCC3)cc2NC(=O)/C=C/c2ccc(Cl)c([N+](=O)[O-])c2)CC1	.	/	.	?	.	.	/
Cc1cc(C(C)(C)C)cc(S(=O)(=O)Nc2cccc(C(=O)O)c2)c1C	.	.	.	.	.	/	/
C[C@@H]1CN([C@H](C)CO)C(=O)Cc2cc(NC(=O)CCC(F)(F)F)ccc2O[C@@H]1CN(C)S(=O)(=O)c1ccc(F)cc1	.	.	.	.	/	/	/
CCCCCN=C(N)N/N=C/c1c[nH]c2ccc(OC)cc12	56	.	/	35	/	.	.
CCN(Cc1ccccc1)c1ccc(/C=N/N=C(N)N)cc1	92	.	.	53	.	10µM	.
CCCNC(=O)N1C[C@@H](O)COC[C@H]2O[C@H](CC(=O)N3CCCCC3)CC[C@@H]21	.	.	.	.	/	/	/
CN(C)c1ccc(C=c2c3ccccc3n3c2c2ccccc2[n+]3C)cc1	.	/	.	51.1	/	3.45µM	/
COc1cc(OC)c2c(-c3ccccc3)cc(=O)oc2c1C(CCN1CCOCC1)c1ccc(N(C)C)cc1 (configuration not stated)	.	.	.	39	/	.	/
Oc1ccccc1C=NCCN1CCN(CCN=Cc2ccccc2O)C1c1ccccc1O (configuration not stated)	66	/	.	30	.	.	.
C#CCOCCOCCOCCNc1nc(N2CCN(C(=O)[C@H](CCCCN)n3cc(CN)nn3)CC2)nc(N2CCN(C(=O)[C@H](CC(N)=O)n3cc(C(N)[C@H](C)CC)nn3)CC2)n1 (some centres not stated)	64	.	.	?	/	.	.
S=C(NN=C(c1ccccc1)c1ccccn1)N(Cc1ccccn1)Cc1ccccn1	.	/	.	53.2	/	7.98µM	/
CN(C)CCn1cnc2c(c1=N)C(c1ccccc1)c1ccc3ccccc3c1O2 (configuration not stated)	.	.	.	.	.	/	.
COc1ccc2c3c(n(C)c2c1)[C@H](CO)NCC31CCN(CC2CCCC2)CC1	.	/	.	.	/	/	/
SMILES	RAD52 inh	miR122 inh	CASP6 VEID inh	AF4-AF9 inh	NSD2 HMT inh	Alpha interfer	DNA binder FP
Cn1cc(/C=N/NC(=O)c2cc3cc(Br)ccc3o2)c2ccccc21	.	.	.	/	.	/	/
O=c1c(O)c(-c2ccccc2)oc2cc(O)cc(O)c12	.	.	.	.	/	/	/
CC(C)CC#Cc1cnc2c(c1)C(=O)N([C@@H](C)CO)C[C@@H](C)[C@H](CN(C)C(=O)C1CCOCC1)O2	.	.	.	.	/	/	/
CC1CN(C)C(C)c2c1oc1ccc(N)cc21 (configuration not stated)	95	/	.	35	/	.	.
CC1CCN(CC(=O)Nc2ccc(N3CCCCCC3)cc2)CC1	75	/	.	53	/	12µM	.
COc1ccc(-c2cc(NC=O)c3ncc(-c4cccc(C(=O)NCCN(C)C)c4)n3c2)cc1	90	.	.	26	.	.	.
C[C@]12CCC3C4(C=CC5(C=C4C(=O)c4ccc(F)c(F)c4)C[C@@H](O)CC[C@]35C)C1CC[C@@]2(O)CN1CCC(C(N)=O)CC1 (some centres not stated)	.	/	.	.	/	/	/
N=C(N)c1ccc(/C=C/c2ccc(C(=N)N)cc2O)cc1	97	/	.	61	.	.	.
C[C@@H]1CN([C@@H](C)CO)C(=O)c2cccc(NC(=O)Nc3ccc4c(c3)OCO4)c2O[C@@H]1CN(C)Cc1ccc(Oc2ccccc2)cc1	.	.	.	.	/	/	.
CCOC(=O)c1c(-c2ccc(-c3ccccc3)cc2)csc1NC(=O)CNCCN(C)C	95	.	.	31	.	.	.
COc1ccc(CN2CC3(CCN(Cc4ccccn4)CC3)c3c(n(C)c4cc(OC)ccc34)[C@@H]2CO)cc1	/	/	/	.	/	/	/
N=C1/C(=C\c2ccc(SCc3ccccc3)o2)C(=O)N=C2SC(CC(=O)N3CCOCC3)=NN12	.	.	.	/	.	/	/
Cc1ccc(S(=O)(=O)N(C)C[C@@H]2Oc3ccc(NC(=O)Nc4c(C)noc4C)cc3CC(=O)N([C@@H](C)CO)C[C@H]2C)cc1	.	.	/	.	/	/	/
O=C(N/N=C/c1sc(N2CCCCC2)nc1-c1cccs1)C1CC1	.	.	.	.	.	.	/
Cc1cc(C)c2sc(N(CCCN(C)C)C(=O)c3ccc(S(=O)(=O)N4CCCc5ccccc54)cc3)nc2c1	.	/	.	56.0	.	.	/
S=C(c1ccc(-c2cccc(Cl)c2)o1)N1CCOCC1	.	.	.	29.5	.	.	/
Cc1ccc(C)c(S(=O)(=O)N2CCN(Cc3ccc(O)c4ncccc34)CC2)c1	.	.	.	82.0	.	.	/
Cc1oc(-c2cccc3ccccc23)nc1CN1CCN(c2ncnc3ccccc23)CC1	.	/	.	.	.	.	/
COc1cc(Nc2c3ccccc3nc3ccccc23)cc(OC)c1OC	55	.	.	31	.	13µM	.
Cc1ccc2nc(-c3ccc(NC(=S)NC4CC(C)(C)NC(C)(C)C4)cc3)sc2c1	95	.	.	45	.	.	.
